BoNT-A LC inh2: blocks Botulinum neurotoxin A light chain protease. multiplex microsphere protease substrate cleavage, flow cytometry. inhibition, % at 10 µM. hit rate 0.17% among 360,000
BJeLR viability: kills HRASV12-expressing BJeLR cells. inhibition, % (concentration not given with the values). hit rate 0.17% among 300,000. BJeLR (HRASV12) viability, CellTiter-Glo ATP luminescence, 48 h. AID 1554; in the data active = inhibition above about 50%; inconclusive = no clear call, values can overlap the other calls
Autofluor counter: counter-screen for toxin protease inhibitors: compound fluorescence; compound autofluorescence counterscreen, microsphere flow cytometry; hits give high values; fluorescence intensity (no concentration beside the values); hit rate 3.1% among 360,000; in the data active = fluorescence intensity above about 16000; inconclusive = no clear call, values can overlap the other calls
BoNT-F LC inh: blocks Botulinum neurotoxin F light chain protease; inhibition, % at 10 µM; hit rate 0.22% among 360,000; Multiplex microsphere protease cleavage assay, flow cytometry; in the data active = inhibition above about 35%, passing the limit was not always enough; inconclusive = no clear call, values can overlap the other calls
Anthrax LF prot: blocks Bacillus anthracis lethal factor protease; P15917; multiplex microsphere protease cleavage assay, LF; inhibition, % at 10 µM; hit rate 0.12% among 360,000
Target sequence (P15917 whole entry, looked up): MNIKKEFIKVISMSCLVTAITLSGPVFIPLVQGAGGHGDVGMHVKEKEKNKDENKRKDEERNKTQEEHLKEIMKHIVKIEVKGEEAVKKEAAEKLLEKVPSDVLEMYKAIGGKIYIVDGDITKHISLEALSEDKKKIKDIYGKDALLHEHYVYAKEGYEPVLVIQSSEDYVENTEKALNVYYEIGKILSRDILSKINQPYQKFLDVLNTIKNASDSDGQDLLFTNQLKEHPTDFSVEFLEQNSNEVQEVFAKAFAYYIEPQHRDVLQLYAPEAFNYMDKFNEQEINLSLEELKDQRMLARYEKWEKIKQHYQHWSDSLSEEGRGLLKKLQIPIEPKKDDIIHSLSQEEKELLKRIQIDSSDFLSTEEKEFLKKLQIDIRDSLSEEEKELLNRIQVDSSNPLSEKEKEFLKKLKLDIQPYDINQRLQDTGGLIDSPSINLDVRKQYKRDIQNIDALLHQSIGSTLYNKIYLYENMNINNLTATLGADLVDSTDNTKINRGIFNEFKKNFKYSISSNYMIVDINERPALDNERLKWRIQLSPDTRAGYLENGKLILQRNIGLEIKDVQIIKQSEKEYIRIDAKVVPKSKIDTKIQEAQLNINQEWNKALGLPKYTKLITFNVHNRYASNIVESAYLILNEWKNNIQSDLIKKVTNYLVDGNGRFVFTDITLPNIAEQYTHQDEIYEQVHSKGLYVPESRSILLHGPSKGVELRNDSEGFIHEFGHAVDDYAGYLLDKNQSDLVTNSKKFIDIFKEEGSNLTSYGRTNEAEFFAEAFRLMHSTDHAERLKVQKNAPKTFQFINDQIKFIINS
3CLpro inhibitor: SARS-CoV 3CLpro protease inhibition; P0C6X7; recombinant SARS-CoV 3CLpro, quenched FRET peptide cleavage; inhibition, % at 6 µM; hit rate 0.14% among 290,000; AID 1706; in the data active = inhibition above about 12%
Each line names hits and unclear results; the compound was inactive in the other large screens. Most compounds without a hit are left out; they make up all but 3.6% or so of the library. Rule as the data show it, unless noted: active = inhibition above about 30%; inconclusive = no clear call, values can overlap the other calls; inactive = below that.

O=C(Nc1ccc(Oc2ccccc2)cc1)C1CCCN(c2ncccn2)C1 (stereo unspecified)	Autofluor counter 21093
NC(=O)c1nsc(C(=O)N(c2ccccc2)C(C(=O)NC2CCCCC2)c2ccc(O)cc2)c1N (stereo unspecified)	none
N#Cc1ccsc1NC(=O)c1ccccn1	Autofluor counter 22222
Cc1noc(C)c1CSc1ccc(Br)cc1	none
Cc1ccc2nsnc2c1S(=O)(=O)Nc1ccccc1C(=O)O	BoNT-F LC inh inconclusive
COn1c(=S)[nH]c2ccccc2c1=O	BoNT-A LC inh2 inconclusive, Autofluor counter 22258 (no result: BJeLR viability)
Cn1cc(C(=O)NCCN2CCN(c3cccc(Cl)c3)CC2)c2c3ccccc3n(C)c2c1=O	Autofluor counter 23347
CCOC(=O)c1c(-c2ccccc2)csc1NC(=O)c1ccc(S(=O)(=O)N2CC(C)OC(C)C2)cc1 (stereo unspecified)	Autofluor counter 23061
O=C(COc1ccc(F)cc1)N1CCC(Cc2ccccc2)CC1	none
NC(=O)c1ccc(NC(=O)c2ccc(COc3ccc(F)cc3)o2)cc1	none (no result: BJeLR viability, 3CLpro inhibitor)
CC1=C(C#N)C(NC(=O)c2ccc(C)cc2)(C(F)(F)F)C(=O)N1 (stereo unspecified)	Autofluor counter 19042
CCCCCc1nc2ccccc2c(=O)n1-c1ccc(Cl)cc1[N+](=O)[O-]	Autofluor counter 23302
O=C(NCCN1C(=O)S/C(=C\c2ccc(Cl)cc2Cl)C1=O)C1=COCCO1	BoNT-F LC inh inconclusive (no result: 3CLpro inhibitor)
COc1cc(/C=N/NC(=O)CSc2cc(C)c(Br)cc2C)ccc1O	none
N#CCCSc1ncnc2c1oc1ccccc12	Autofluor counter 18891
CCOC(=O)C1=C(COC(=O)CCc2ccc(CC)cc2)NC(=O)NC1C (stereo unspecified)	none (no result: BJeLR viability, 3CLpro inhibitor)
COc1cccc(CCC(=O)Nc2cccc(S(=O)(=O)N3CCCC3)c2)c1OC	none (no result: BJeLR viability, 3CLpro inhibitor)
CO[C@H]1O[C@H](C)[C@@H](O)C[C@H]1NC(=O)OCc1ccccc1	none
Cc1c(C(=O)Nc2ccncc2)oc2ccccc12	none
O=C(c1cccnc1)N1CCN(S(=O)(=O)c2ccc3ccccc3c2)CC1	Autofluor counter 16645
COc1ccc2nc(C)cc(Nc3ccc(C)cc3)c2c1	BoNT-F LC inh inconclusive
C=CCNC(=O)c1ccc(C(=O)c2ccccc2)cc1	Autofluor counter 23162
CC(=O)Nc1ccc(OC(=O)c2cccs2)cc1	BoNT-A LC inh2 inconclusive, Autofluor counter 16646
CN(C)S(=O)(=O)Nc1ccc(C(=O)O)cc1	Autofluor counter 21783
COc1ccc(NC(=O)COC(=O)c2ccc(OC)c(S(=O)(=O)N3CCCC3)c2)cc1OC	none (no result: BJeLR viability, 3CLpro inhibitor)
CC(NC(=O)c1ccc([N+](=O)[O-])o1)C12CC3CC(CC(C3)C1)C2 (stereo unspecified)	none
COc1ccccc1C(=O)Nc1ccc(S(=O)(=O)N2CCc3ccccc32)cc1	none
O=C(CSc1nc(C(F)(F)F)cc(=O)[nH]1)N1CCCC1	none (no result: 3CLpro inhibitor)
CSc1nnc(-c2sccc2OCc2ccccc2)n1C	Autofluor counter 16539
CC(=O)Nc1ccc(NC(=O)C2CCCN(c3ncccn3)C2)cc1 (stereo unspecified)	none
O=C(Cn1c(=O)oc2ccc(Cl)cc21)NC1CCCCC1	none
O=C(O)CSCC(=O)Nc1cc(C(F)(F)F)ccc1Cl	none
O=C(Nc1ccc(NC(=O)c2cccs2)c(Cl)c1)c1ccco1	none
C=CCn1c(SCC(=O)Nc2ccc(C(=O)OCC)cc2)nnc1-c1cccs1	none
COc1ccccc1-n1cnnc1SCC(=O)c1ccc[nH]1	none
O=C(Nc1cccc2ccccc12)/C(=C/c1ccc([N+](=O)[O-])cc1)NC(=O)c1ccccc1	BoNT-A LC inh2 34.1
Cn1nc(C(=O)NC2CCCCC2)c2ccccc2c1=O	BoNT-A LC inh2 inconclusive, Autofluor counter 21828
CCc1ccccc1NC(=O)Cn1nnc(-c2cccnc2)n1	Autofluor counter 22832
Cc1cccc(NC(=O)c2c(O)c3ccccc3[nH]c2=O)c1	none
COc1ccc(/C(C)=C2\SC(=S)N(CCC(=O)O)C2=O)cc1	Autofluor counter 20765
Nc1ccc(-c2c3ccc(=O)cc-3oc3cc(O)ccc23)cc1C(=O)O	BoNT-F LC inh inconclusive, Anthrax LF prot 128
Cc1ccc(S(=O)(=O)O/N=C2\CCCc3ccccc32)cc1	none
Cc1ccc(C(=O)NCCNc2ccc(Cl)cc2[N+](=O)[O-])o1	BoNT-A LC inh2 inconclusive, Autofluor counter 22948
CCOC(=O)c1c(C)oc(/N=C/c2ccccc2O)c1C#N	none
CCCOc1ccc(C2C(C(=O)c3ccco3)=C(O)C(=O)N2CCCn2ccnc2)cc1OC (stereo unspecified)	none (no result: BJeLR viability, 3CLpro inhibitor)
Cn1nc(C(F)(F)F)c(/C=N/OC(=O)c2ccccc2)c1SCc1ccc(Cl)cc1	Autofluor counter 21079
O=C1CCCc2c1[nH]c1ccc(CN3CCCCC3)cc21	Autofluor counter 23077
O=C(COC(=O)c1cnccn1)NCc1ccccc1	Autofluor counter 20877
CC1(C)CC(=O)C(C=NCCN2CCN(C(=S)Nc3ccc(F)cc3)CC2)=C(O)C1	BoNT-A LC inh2 inconclusive, Autofluor counter 16455
CCc1ccc(NC(=O)CN(c2cccc(C)c2)S(C)(=O)=O)cc1	Autofluor counter 23603
Cc1cc(C)nc(SCc2cc(=O)c(OC(=O)c3cccc([N+](=O)[O-])c3)co2)n1	none
O=C(CSc1ncn[nH]1)Nc1ccc2c(c1)OCCO2	Autofluor counter 23582
Cc1nc(Nc2ccc3c(c2)OCCO3)c2oc3ccccc3c2n1	none
Cc1cccc(CSc2nnc(NC(=O)c3ccco3)s2)c1	Autofluor counter 24019
O=C(Nc1ccccc1-c1nc2ccccc2s1)c1ccco1	none
COc1ccc(C(=O)Nc2ccc(C)cn2)c(OC)c1	Autofluor counter 21063
Cc1ccc(C(C)NC(=O)c2ccncc2)cc1C (stereo unspecified)	none
Cc1cc(C)n(CC(=O)N2CCc3ccccc32)c(=O)c1C#N	none
Cc1cc(C)n(-c2ccc(OCC(=O)O)nn2)n1	Autofluor counter 23964
O=S1(=O)CC(N2CCN(CC3CC3)CC2)CN1CCc1ccccc1 (stereo unspecified)	none (no result: BJeLR viability, 3CLpro inhibitor)
COc1ccc(-c2nc3n(c(=O)c2C#N)CCS3)cc1	none
COCCNC(=O)C1CCCN(C(=O)c2ccc3sccc3c2)CC1 (stereo unspecified)	none (no result: BJeLR viability, 3CLpro inhibitor)
CC(=O)c1ccc(NC(=O)CCCN2C(=O)C(c3ccccc3)Oc3cccnc32)cc1 (stereo unspecified)	none

Compound activity: PubChem BioAssay, several laboratories
